# Laboratory results taken from the supplement of paper PMC12669032.
# Values without a mark were called inactive.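 How the source made its calls: active = AUC reduced over 20% with Padj below 0.05 in at least 2 of 3 replicates; inactive = otherwise.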
# Legend:
# Experiment in all cases: growth AUC relative to DMSO control (median of replicates) (fraction); higher = more growth (less inhibition), active = hit call of the paper
# Conditions in all cases: 20 µM; 24 h
# [1] = tested on: Coprococcus comes
# In short: (§1)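 Each value is the median of three biological replicates, grown on separate days, of a gut bacterial monoculture incubated anaerobically at 37 °C in mGAM with 20 µM compound (1% DMSO). Cultures started at OD600 0.05 and were read at OD600 hourly for 24 h, with the minimum OD set to 0. Area under the growth curve was normalised to the plate median of solvent-only wells, or to row and column medians on the industrial chemical plate.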
# [2] = tested on: Escherichia coli ED1a
# In short: as §1
# [3] = tested on: Escherichia coli IAI1
# In short: as §1
# [4] = tested on: Eubacterium rectale
# In short: as §1
# [5] = tested on: Fusobacterium nucleatum subsp. animalis
# In short: as §1
# [6] = tested on: Lactobacillus gasseri
# In short: as §1
# [7] = tested on: Lactobacillus paracasei
# In short: as §1
# [8] = tested on: Odoribacter splanchnicus
# In short: as §1
# [9] = tested on: Parabacteroides distasonis
# In short: as §1
# [10] = tested on: Parabacteroides merdae
# In short: as §1
# [11] = tested on: Roseburia intestinalis
# In short: as §1
# [12] = tested on: Streptococcus salivarius
# In short: as §1
SMILES,growth AUC [1],growth AUC [2],growth AUC [3],growth AUC [4],growth AUC [5],growth AUC [6],growth AUC [7],growth AUC [8],growth AUC [9],growth AUC [10],growth AUC [11],growth AUC [12]
CCOP(=S)(OCC)Oc1ccc(Cl)cc1Cl,1.03,1.01,1.02,0.953,1.03,1,1.07,1.02,1.05,0.997,1.05,1.04
COc1ccc(C(c2ccc(OC)cc2)C(Cl)(Cl)Cl)cc1,0.978,1.04,0.967,0.882,1.06,1.13,1.02,1,0.938,0.71,0.987,0.992
CC1CCCCC1NC(=O)Nc1ccccc1 (mixture of isomers),0.989,0.995,0.972,0.942,0.999,1.01,0.926,1.01,0.982,0.986,0.985,1.02
Nc1cnn(-c2ccccc2)c(=O)c1Cl,1.02,1.03,1,1.03,1.05,1.07,1.07,0.949,0.996,0.997,1.1,1.1
O=C(Nc1ccccc1)Nc1ccnc(Cl)c1,1.03,0.942,0.788 (active),0.803,1.1,0.858,0.971,0.912,0.677 (active),0.888,0.896,0.844
Cc1occc1C(=O)Nc1ccccc1,0.977,0.966,0.953,1.16,0.933,0.973,0.925,0.985,0.971,0.998,0.996,0.995
Clc1c(Cl)c(Cl)c(Cl)c(Cl)c1Cl,1,1.01,1.01,1.02,0.98,1.07,0.936,1.03,1.03,1.03,1.01,0.999
CCOP(=O)(OCC)O/C(=C/Br)c1ccc(Cl)cc1Cl,1.01,0.976,0.973,1.04,0.996,0.976,0.996,1.02,0.547 (active),0.898,0.995,0.975
CC(Cc1ccc(C(C)(C)C)cc1)CN1CCCCC1 (configuration not stated),0.931,0.998,0.932,1.03,1.02,0.988,1.03,1.05,0.946,0.997,0.976,1
CN(C)C1CSSSC1.O=C(O)C(=O)O,0.99,0.985,1.02,1.7,1.05,1.03,0.972,0.962,1.04,1.02,1.2,0.994
COP(=S)(Oc1cc(Cl)c(Br)cc1Cl)c1ccccc1 (configuration not stated),1.02,1.01,0.992,0.893,1.03,0.852,0.982,1.03,0.957,1.01,1.04,1.05
O=C1OCC2C1C1(Cl)C(Cl)=C(Cl)C2(Cl)C1(Cl)Cl (configuration not stated),1.01,0.979,1.01,1.07,0.925,0.927,0.991,1.09,1.07,0.987,0.975,0.986
CC(C)N(Cc1ccccc1)C(=O)C(C)(C)C,0.988,0.966,0.971,1.03,0.969,0.814,0.934,1.07,0.989,0.948,0.898,0.961
Cc1c(COC(=O)[C@@H]2[C@H](/C=C(\Cl)C(F)(F)F)C2(C)C)cccc1-c1ccccc1,1.03,1.02,1.02,0.938,1.07,0.862,0.982,1.03,1.01,0.965,0.924,0.949
Oc1cc(Cl)cc(Cl)c1,1.02,1,1.02,1.08,1.1,1.08,0.957,1.03,0.997,0.973,1.01,1
COc1cc(OC)n2nc(S(=O)(=O)Nc3c(Cl)ccc(C)c3Cl)nc2n1,1.02,0.993,1.02,0.994,0.9,1.09,0.978,1.02,1.06,0.986,0.999,0.954
COc1cc(OC)nc(Oc2cccc(Oc3nc(OC)cc(OC)n3)c2C(=O)[O-])n1.[Na+],0.98,0.989,0.979,1.01,1.04,0.958,0.982,1.01,0.994,1.01,1.06,1.01
O=C1C[C@@H]2OCC=C3CN4CC[C@]56c7ccccc7N1[C@H]5[C@H]2[C@H]3C[C@H]46,0.984,0.973,0.985,1,0.909,0.928,1.09,1.08,0.988,0.967,0.998,0.968
CNC(=O)ON=C(CS(C)=O)C(C)(C)C (configuration not stated),1,1.02,0.998,1.14,1.01,1.06,0.999,1.02,1.03,1.01,0.974,0.989
Cc1ccccc1CO[C@@H]1C[C@@]2(C(C)C)CC[C@]1(C)O2 (mixture of isomers),1,1.02,0.961,1.14,1.02,0.96,1.01,1.04,0.887,1,0.978,0.97
Oc1c(Cl)ccc(Cl)c1Cl,0.98,1.02,0.985,0.969,1.05,0.922,1.01,0.915,0.911,0.981,0.951,0.964
